Screens from PubChem.
A selection: hits, their analogues and other compounds. The true share with any hit is near 2%.
Exocytosis inh: lytic granule exocytosis inhibition; TALL-104 LAMP-1 surface exposure, flow cytometry; cells stimulated with thapsigargin and PMA; inhibition, % at 10 µM; 0.66% of 360,000 active; AID 651702;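 active means inhibition above about 55%, limit read from the data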
ABCB6 inh 2: inhibitors of human ABC transporter ABCB6 | Q9NP58 | K562-ABCB6 porphyrin accumulation, flow cytometry, 1 h; active compounds read low | fluorescence ratio to DMSO, % at 10 µM | 0.19% of 360,000 active;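 active means fluorescence ratio to DMSO below 75%, the collection mean minus 3 SD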;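 further: signal is porphyrin accumulated inside mitochondria; 100% equals median channel fluorescence of DMSO control wells; lower ratio means ABCB6 inhibition with less porphyrin fluorescence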
PG9 binder: small molecules binding HIV-1 gp120 antibody PG9; 0.43% of 360,000 active; TR-FRET gp120-PG9 antibody binding; inhibition, % at 6.7 µM; in the data active means inhibition above about 8.5%
Rev-erbA mod: modulates human Rev-erb alpha binding to DNA; P20393; Rev-erbα–FITC-DNA binding, fluorescence polarization, 90 min; activity, % at 10 µM; 0.79% of 370,000 active; AID 1259318;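 active means activity above about 14%, limit read from the data; passing the limit was not always enough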;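 further: 0% = DMSO wells with 35 nM protein and 100% = DMSO wells with 750 nM protein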
VLA-4 inh: inhibition in a human VLA-4 binding assay; inhibition, % (about 7 µM as worked out from the volumes in the protocol); P13612; VLA-4 expressing cells, ligand binding flow cytometry; 0.2% of 330,000 active; in the data active means inhibition above about 50%
Target sequence (P13612 whole entry, looked up): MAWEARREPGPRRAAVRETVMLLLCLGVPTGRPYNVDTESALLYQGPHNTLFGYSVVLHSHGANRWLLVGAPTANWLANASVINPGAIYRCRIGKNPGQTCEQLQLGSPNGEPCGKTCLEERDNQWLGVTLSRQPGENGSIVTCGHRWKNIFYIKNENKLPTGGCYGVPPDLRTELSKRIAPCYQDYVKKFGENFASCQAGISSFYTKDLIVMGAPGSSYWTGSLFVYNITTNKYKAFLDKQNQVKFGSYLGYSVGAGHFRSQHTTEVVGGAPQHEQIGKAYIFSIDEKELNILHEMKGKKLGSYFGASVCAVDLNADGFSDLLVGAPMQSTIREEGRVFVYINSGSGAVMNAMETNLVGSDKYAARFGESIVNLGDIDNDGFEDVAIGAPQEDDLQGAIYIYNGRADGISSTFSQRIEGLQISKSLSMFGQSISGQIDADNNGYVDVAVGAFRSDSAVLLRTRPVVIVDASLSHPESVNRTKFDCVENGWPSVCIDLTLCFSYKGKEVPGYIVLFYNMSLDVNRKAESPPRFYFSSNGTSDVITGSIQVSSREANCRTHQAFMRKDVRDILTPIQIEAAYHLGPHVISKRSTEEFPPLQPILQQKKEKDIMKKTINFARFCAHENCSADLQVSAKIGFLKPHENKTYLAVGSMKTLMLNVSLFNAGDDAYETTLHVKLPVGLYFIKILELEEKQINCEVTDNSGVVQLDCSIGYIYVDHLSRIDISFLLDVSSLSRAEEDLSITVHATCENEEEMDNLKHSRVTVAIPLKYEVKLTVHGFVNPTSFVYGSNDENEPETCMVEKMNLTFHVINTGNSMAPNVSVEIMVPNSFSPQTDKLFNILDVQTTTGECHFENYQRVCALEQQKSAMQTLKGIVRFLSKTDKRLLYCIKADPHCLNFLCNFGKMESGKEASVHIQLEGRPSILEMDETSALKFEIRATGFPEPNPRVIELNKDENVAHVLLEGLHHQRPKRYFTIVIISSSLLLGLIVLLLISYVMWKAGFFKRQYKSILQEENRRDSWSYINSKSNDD
NR1D1 mod conf: confirmation of modulators of human Rev-erb alpha DNA binding. shares compounds with Rev-erbA mod. Rev-erb alpha FITC-DNA binding, fluorescence polarization, 90 min. activation, % at 25 µM. 61% of 3,000 active. AID 1259319;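 active means activation at or above a set limit, or at least 3 SD above the negative control mean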;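 further: 0% = 35 nM protein with DMSO and 100% = 750 nM protein high control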
RORg counter: counter-screen for Rev-erb alpha modulators: RORgamma DNA binding; shares compounds with Rev-erbA mod; purified RORgamma protein-FITC-DNA binding, fluorescence polarization; IC50, µM; AID 1259320; 8% of 910 active;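 active means Compounds whose fitted half-maximal concentration for disrupting protein-DNA binding is below 10 micromolar; the record names Rev-erb in its text, so the target is in doubt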
The depositor's hits bear a star; i = inactive; x = no result shown.

SMILES	Exocytosis inh	ABCB6 inh 2	PG9 binder	Rev-erbA mod	VLA-4 inh	NR1D1 mod conf	others
Cn1nnnc1SCc1nc2ccccc2s1	-8	98	-1	22*	16	7
NS(=O)(=O)c1ccc(CNC(=O)c2cc(-c3ccccn3)nc3ccc(Cl)cc23)cc1	-1	120	7	23*	0	19*
Cn1cncc1C#Cc1ccc2cc(C(C)(C)O)oc(=O)c2c1	-4	100	-2	7	-10	x
Cc1c(C#N)c(O)[nH]c(=O)c1N=Nc1ccc(S(N)(=O)=O)cc1	-13	96	-2	26*	-8	17*
Cc1cccc(C(=O)OCC(=O)c2cccc(Br)c2)c1O	-2	96	1	19*	5	5
CCO[C@@H]1OC(C(N)=O)=C[C@H](C(C)(C)C)[C@H]1CCCO	0	101	-1	-3	-9	x
COC(=O)[C@]12C[C@H](CC(=O)N3CCN(C(=O)C4CC4)CC3)C(=O)N(Cc3ccco3)C1=C[C@H](C(C)(C)C)O[C@@H]2C	x	x	x	1	x	x
C=CCOc1ccc(/C(O)=C2\C(=O)C(=O)N(CCN(C)C)C2c2cccs2)cc1 (configuration not stated)	-1	96	-1	29*	7	35*	RORg counter=>40
CCCCCCc1nc2nc(Cl)c(Cl)nc2[nH]1	-7	94	-2	22*	x	-2
CCN1C(=O)c2cccc3c(Cl)ccc(c23)C1=O	-1	99	1	41*	-7	30*
COC(=O)c1cc2c(c3c4cc(OC)ccc4n(S(=O)(=O)c4ccc(OC)cc4)c13)C(=O)N(Cc1ccccc1OC)C2	x	x	1	11	x	x
CCCCC(=O)N=c1sc2c(OC)ccc(OC)c2n1C	-2	91	-1	23*	-4	8
CC(C)CCn1c(SCC(=O)NC2CC2)nc2cc(Cl)ccc2c1=O	-4	101	0	20*	0	11
Cc1ccc(S(=O)(=O)Nc2ccc(N3CCOCC3)cc2)cc1C	-2	98	-1	3	2	x
O=C(c1ccccc1)c1nn(-c2cccc(Cl)c2)c2nc(-c3ccccc3)cc(=O)n12	-5	102	0	24*	5	14
O=c1c(Cl)c(Nc2cccc(Cl)c2)cnn1-c1nc2ccccc2s1	-2	100	-2	19*	-17	10
O=[N+]([O-])c1ccc(Cn2ccc3ccc(-c4ccc5ccn(Cc6ccccc6)c5c4)cc32)cc1	x	x	x	-1	x	x
Cc1ccccc1CN1CCCCC(NC(=O)Nc2cccc([N+](=O)[O-])c2)C1=O (configuration not stated)	x	x	x	-3	x	x
CCc1cc2c(nc1CC)CCCN2S(=O)(=O)c1cccs1	x	x	1	6	x	x
Cc1ccccc1CNC(=O)C1CCCN(c2ncccn2)C1 (configuration not stated)	x	x	x	-1	x	x
COCCNC[C@@]12CO[C@H](c3ccc(Cl)cc3)N1[C@@H](c1ccc(Cl)cc1)SC2	x	x	x	-2	x	x
Cc1ccc(-c2c(C)sc(=NC(=O)c3ccco3)n2C)cc1	-1	101	1	37*	18	16*
CC(C)(C)N(Cc1cn(Cc2ccccc2)nn1)S(=O)(=O)c1ccccc1Br	x	x	x	4	x	x
COC(CNC(=O)c1ccc2nc(-c3cccs3)c(-c3cccs3)nc2c1)OC	-4	97	-18	27*	10	8
CCC(C)(C)c1ccc(OCCCC[n+]2cccc(C)c2C)c(C(C)(C)CC)c1	25	89	-1	42*	11	43*
SMILES	Exocytosis inh	ABCB6 inh 2	PG9 binder	Rev-erbA mod	VLA-4 inh	NR1D1 mod conf	others
Cn1c(SCC(=O)NCC2CCCO2)ncc(C(=O)Nc2ccc(Cl)cc2)c1=O (configuration not stated)	0	97	-3	24*	46	2
Cc1ccc(-c2nc3c(C)cc(Br)cn3c2Cc2cccc(F)c2)cc1	5	107	4	21*	x	20*
Cc1cc(C)cc(OCC(=O)NNC(=S)NC(=O)C2CC2)c1	2	91	0	33*	47	-2
COc1ccc(OCC(=O)Nc2cccc(-c3nc4ccccc4o3)c2)cc1	0	94	6	26*	-13	16
CCN(Cc1ccccc1)S(=O)(=O)c1ccc(F)cc1	25	102	-1	-1	4	x
CCOC(=O)[C@]12CCCC3=C1N(CCC3)C(=O)[C@@H](CC(=O)NCCc1ccccc1OC)C2	x	x	x	7	x	x
CCCCCCCCN1C(=O)[C@@H](CC(=O)NCCC(C)C)C[C@@]2(C(=O)OC)C1=C[C@H](C1CCCC1)O[C@@H]2C	x	x	2	9	x	x
CCc1cccc(C)c1NC(=O)CSc1nc(-c2ccccc2F)nc2nc[nH]c12	0	100	2	2	-8	x
CC[C@H](CO)NCCN[C@H](CC)CO	1	98	0	4	-8	x
C=CCn1c(COc2ccc(Cl)cc2)nnc1SCC(=O)c1c(N)n(C)c(=O)n(C)c1=O	-1	96	0	24*	8	-14
CCn1c(SCC(=O)Nc2cc(C)on2)nc2sc(C)c(C)c2c1=O	x	x	7	27*	x	35*	RORg counter=>40
O=C(CCc1nc2sc3c(c2c(=O)[nH]1)CCCC3)NCCc1ccc(Cl)cc1	-4	95	5	21*	x	7
Cn1c(=O)c(C(=O)Nc2ccccc2S(N)(=O)=O)c(O)c2ccccc21	-6	101	-3	0	-10	x
Cc1cc(=O)oc2cc(OCC3CC(c4ccc(Br)cc4)=NO3)ccc12 (configuration not stated)	3	95	1	55*	-3	46*	RORg counter=2.1*
Cc1cc(C)c(OCC(=O)OCC(=O)N2CCN(C(=O)c3ccco3)CC2)c(C)c1	8	99	2	-2	10	x
CCOc1ccc(C2C(C(=O)c3ccco3)=C(O)C(=O)N2Cc2cccnc2)cc1OC (configuration not stated)	-3	99	1	-1	-8	x
CCc1cc2c(-c3ccccc3)cc(=O)oc2c(CN2CCOCC2)c1O	0	91	-2	7	16	x
O=C(NCC1COc2ccccc2O1)c1ccc(NC(=O)C(Cl)Cl)cc1 (configuration not stated)	x	x	x	-8	x	x
COc1ccc2c(COC(=O)c3ccc(C)c(S(=O)(=O)N4CCOCC4)c3)cc(=O)oc2c1	-13	95	-1	21*	x	26*
CCOC(=O)C(NC(=O)c1ccc(F)cc1)(Nc1nnc(C)s1)C(F)(F)F (configuration not stated)	-1	87	3	2	1	x
COC(=O)c1c(NC(=S)NNS(=O)(=O)c2ccc(OC)cc2OC)sc2c1CCCCCC2	1	93	1	32*	2	12
